A number with no mark means an inactive call. Inconclusive results are not listed. Activity calls are given as the source filed them. Unless noted, the rule behind the calls is not given here.
How the values were obtained:
[1] = system: Hepatitis C virus NS3 helicase; assay: blockers of NS3h binding to DNA – biochemical, fluorescence polarization, NIH Clinical Collection, primary screen (AID 743270); conditions: NS3 helicase binding to Cy5-dT15 DNA, stronger effect = higher value, concentration not given here
[2] = target: Single-stranded DNA-binding protein (Escherichia coli (strain K12)) (UniProt P0AGE0); assay: SSB-ssDNA binding inhibitors – biochemical, fluorescence polarization, NIH Clinical Collection, counter-screen for HCV NS3 helicase inhibitor project (AID 743271; in the data active = inhibition above about 28%); conditions: E. coli SSB-DNA binding, stronger effect = higher value, concentration not given here
[3] = compounds distorting NS3 helicase fluorescence signal – biochemical, NIH Clinical Collection, artefact control for HCV NS3 helicase inhibitor project (AID 743272); conditions: fluorescence interference counterscreen, HCV NS3 helicase assay; stronger effect = lower value;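 note: HCV NS3 helicase with a Cy5 labelled single stranded DNA probe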
F380Y/beta1 = assay: BK channel mutant inhibitors and activators – cell-based, U2OS BacMam, thallium flux, beta subunits, selectivity assay, profiling panel (AID 1259406;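 active = thallium flux through the channel raised or lowered by more than 3 SD from vehicle-only wells, actives on both sides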;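 note: initial slope of Thallos dye fluorescence rise after thallium is added; log ratio against the mean of 0.3% DMSO vehicle wells on the same plate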); conditions: U2OS BacMam BK variants, at 30 µM
F380Y/beta4 = assay: as above; conditions: U2OS BacMam BK variants, at 30 µM
R275C/beta4 = assay: as above; conditions: U2OS BacMam BK variants, at 30 µM
R275C/Slo1WT/beta2 = assay: as above; conditions: U2OS BacMam BK variants, at 30 µM
[4] = modulation of C. elegans fzo-1 (AID 1259413);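 note: fzo-1 mutant C. elegans worms in liquid wells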; conditions: C. elegans fzo-1 modulator screen, mean read-out; stronger effect = higher value
[5] = glutamate excitotoxicity neuroprotectants – cell-based, TUNEL DNA degradation staining, MNGlu (AID 1594); conditions: motor neurons, glutamate-induced death, at 1 µM, stronger effect = higher value

Q: Which inhibition [1] does the source give for `C[C@]12CC[C@@H]3c4ccc(O)cc4CC[C@H]3[C@@H]1CC[C@@H]2O` here?
A: 2.77%

Q: And the inhibition [2]?
A: -0.87%

Q: And the fluorescence ratio [3]?
A: 0.97

Q: Which inhibition [1] does the source give for `CCC(=O)OCC(=O)[C@@]1(OC(=O)CC)[C@@H](C)C[C@H]2[C@@H]3CCC4=CC(=O)C=C[C@]4(C)[C@@]3(Cl)[C@@H](O)C[C@@]21C` here?
A: 0.45%

Q: And the inhibition [2]?
A: 2.57%

Q: And the fluorescence ratio [3]?
A: 0.96

Q: What about the log fold change Tl+ flux (F380Y/beta1) of the same compound?
A: -0.203 (active)

Q: What about the log fold change Tl+ flux (F380Y/beta4) of the same compound?
A: -0.237 (active)

Q: What about the log fold change Tl+ flux (R275C/beta4) of the same compound?
A: 0.0199

Q: What about the log fold change Tl+ flux (R275C/Slo1WT/beta2) of the same compound?
A: -0.0376

Q: For `Cc1ccc(N(CC2=NCCN2)c2cccc(O)c2)cc1`, which mean signal [4] is on record?
A: 229

Q: Which protection [5] does the source give for `CN1CCc2c(c3ccccc3n2Cc2ccccc2)C1` here?
A: 49% (active)

Q: For `NC(N)=NCCCCN=C(N)N`, which protection [5] is on record?
A: 45% (active)

— PubChem BioAssay
